Only some compounds are listed: those with a hit (about 3.1% of all), similar ones and a draw of the others.
Tau fluor counter – counter-screen for tau fibril formation inhibitors; Potency, µM (titrated, usually from 57.7 µM), without a hit: top-dose activity change, negative = decrease; 280,000 compounds, 0.93% hits; tau K18 P301L Alexa594 fluorescence, heparin fibrillization; further: nearly all actives have a fitted effect of over 55% in size
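Human K18 P301L tau (15 uM unlabeled plus 0.24 uM Alexa 594-labeled, final) in 100 mM sodium acetate pH 7 was mixed with compound and 20 uM heparin and incubated 6 hr at 37 C.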
Tau fibril FP – tau fibrillization inhibition (FP); AID 1468; 280,000 compounds, 0.39% hits; P10636; Potency, µM (top dose mostly 57.7 µM), inactives show at the top dose activity, negative = inhibition, hits mostly inhibitors; K18 P301L tau heparin fibrillization, Alexa594 FP, 6 h; further: nearly all actives have a fitted effect of over 55% in size
Target sequence (P10636 561-689 P618L limits assumed): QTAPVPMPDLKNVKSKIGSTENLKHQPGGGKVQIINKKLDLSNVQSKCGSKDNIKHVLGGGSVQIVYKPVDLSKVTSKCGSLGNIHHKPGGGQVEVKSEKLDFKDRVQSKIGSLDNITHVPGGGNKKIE
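K18 P301L tau (15 uM unlabeled/0.24 uM Alexa 594-labeled, final) + compound + heparin 20 uM final; 100 mM NaOAc pH 7; 6 hr 37 C; ThT 30 uM final added, 1 hr RT; FP ex 555/em 632 nm.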
Tau fibril ThT – inhibitors of human tau fibril formation, thioflavin T binding; Potency, µM (series often up to 57.4 µM), inactives show at the highest dose activity, negative = inhibition, most hits filed as inhibitors; AID 1460; 270,000 compounds, 2.1% hits; recombinant tau K18 P301L (four-repeat tau fragment), heparin-induced fibrillization, ThT fluorescence; further: nearly all actives have a fitted effect of over 55% in size
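Heparin-induced (20 uM) aggregation of recombinant human K18 P301L tau, 15 uM unlabeled with 0.24 uM labeled, pH 7 acetate buffer, 6 hr at 37 C with compound. Fibrils quantified by 30 uM ThT fluorescence after 1 hr ambient incubation.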
TRb SRC2 PPI – TRbeta-SRC2 interaction inhibition; P10828; TRbeta-SRC2 peptide binding, fluorescence polarization; receptor liganded with 1 µM T3; Potency, µM (doses to about 106 µM), inactives show at the top dose activity change, negative = inhibition, usual class: inhibitors; 280,000 compounds, 0.065% hits;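 further: plate controls were bound peptide for no effect and peptide without receptor for full effect; nearly all actives have a fitted effect of over 50% in size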
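A fluorescence polarization screen tested compounds at multiple concentrations against complex formation between 0.6 uM TRb ligand-binding domain and 20 nM Texas Red SRC2 peptide, with 1 uM T3 present; readout after 5 hr.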
GoLoco inh red – blocks human Gai1 binding to RGS12 GoLoco peptide, red readout; P63096; Gai1:RGS12 GoLoco peptide FP, rhodamine, 10 min; Potency, µM (doses to about 61.6 µM), inactives show at the highest dose activity, negative = inhibition, usual class: inhibitors; 230,000 compounds, 0.44% hits; active means well fitted inhibition curve with a large enough effect, not every such curve was filed as active; inactive means no such curve, though single readings can be large or run the other way; further: nearly all actives have a fitted effect of over 30% in size
Target sequence (P63096 whole entry, looked up): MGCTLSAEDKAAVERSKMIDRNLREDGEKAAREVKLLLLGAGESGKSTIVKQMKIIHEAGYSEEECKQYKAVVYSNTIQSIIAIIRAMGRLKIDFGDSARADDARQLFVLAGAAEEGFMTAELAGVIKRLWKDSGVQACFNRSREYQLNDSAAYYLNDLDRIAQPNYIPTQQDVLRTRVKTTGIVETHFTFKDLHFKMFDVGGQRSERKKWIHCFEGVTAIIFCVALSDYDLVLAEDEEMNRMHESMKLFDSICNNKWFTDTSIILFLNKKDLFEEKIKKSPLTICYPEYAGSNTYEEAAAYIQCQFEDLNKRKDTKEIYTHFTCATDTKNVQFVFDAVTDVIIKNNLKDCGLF
TR SRC2 fluor cs – counter-screen for TRb-SRC2 inhibitors: fluorescence interference; 280,000 compounds, 0.29% hits; TRb/SRC2 Texas Red total fluorescence interference; Potency, µM (series often up to 106 µM), inactives show at the top dose fluorescence change, negative = quenching; AID 1479; active means well fitted curve in either direction with a large enough effect; inconclusive means small, poorly fitted or top-dose-only effect
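Human TRb ligand-binding domain at 0.6 uM with 20 nM Texas Red SRC2 peptide in Tris buffer containing 1 uM T3 and 5% DMSO, incubated with compound 5 h at ambient temperature. Total fluorescence (555/632 nm) calculated as parallel + 2 × perpendicular.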
Numbers without * were called inactive; ? = inconclusive; . = no result shown; ! = repeats disagree; [ ] = remark or other dose. Unless noted, the call rests on the fitted dose curve; in most records, active means well fitted curve in the direction sought with a large enough effect; inconclusive means small, poorly fitted or top-dose-only effect, or another doubt; inactive means no such curve, though single readings can be large; an effect the other way counts as inactive or inconclusive. Unless noted, on the % scale 0 is the no-effect control and ±100 the full control effect; potency means the concentration at half of the fitted maximal effect.

SMILES	Tau fluor counter	Tau fibril FP	Tau fibril ThT	TRb SRC2 PPI	GoLoco inh red	TR SRC2 fluor cs
COC(=O)c1ccc(N/N=C/c2cc([N+](=O)[O-])cc(OC)c2O)cc1	?	13%	?	7%	20%	-3%
CCOC(=O)c1c(NC(=S)Nc2cc([N+](=O)[O-])ccc2OC)sc2c1CCCCC2	?	5%	?	-19%	11%	-4%
COc1cccc(C2C(C(=O)Nc3ccccc3)=C(C)N=c3s/c(=C/c4ccc(OCC(=O)O)cc4)c(=O)n32)c1 (centres undefined)	13%	0%	?	2%	3%	-3%
Nc1cc(=O)[nH]c(=S)n1-c1ccccc1	-1%	-4%	2%	-7%	-17%	-3%
COc1ccccc1CNS(=O)(=O)c1ccc2c(c1)CC(C)N2C(=O)C1CCC1 (centres undefined)	0%	10%	-5%	-10%	.	22µM*[quencher]
O=C1CC(Nc2ccc(N3CCOCC3)cc2)C(=O)N1c1ccccc1 (centres undefined)	-19%	-5%	16µM*	-6%	-20%	3%
O=C1SC(Nc2ccc(Cl)cc2)C(=O)N1Cc1ccccc1 (centres undefined)	?	?	5%	-15%	.	0.0032µM*[quencher]
CCCCOc1ccc(CSc2nc(C)[nH]c2[N+](=O)[O-])cc1[N+](=O)[O-]	.	.	.	-1%	2%	-4%
CCN(CC)CC(=O)Nc1ccc2c(c1)Nc1ccccc1CC2	16µM*[quencher]	4%	?	-20%	0%	-2%
O=C(CCCCCNC(=O)c1ccccc1)N/N=C/c1ccco1	-3%	-4%	-7%	-1%	6%	-1%
O=C(Nc1nnc(S(=O)(=O)N2CCCCCC2)s1)c1ccc(Br)cc1	?	-4%	?	-1%	.	-15%
CCOC(=O)NCc1ccc(S(=O)(=O)Nc2ccc(C)cc2)cc1	-6%	5%	-6%	4%	7%	-7%
COc1cc(/C=C2\C(=O)N(c3ccccc3)N=C2C)ccc1Oc1ccc([N+](=O)[O-])cc1[N+](=O)[O-]	?	-10%	?	?	1%	-12%
CCN(CC)S(=O)(=O)c1cccc(NC(=O)/C=C/c2ccc([N+](=O)[O-])cc2)c1	-25%	10%	?	-8%	-24%	0%
NNC(=O)c1ccc(N2CCc3ccccc32)c([N+](=O)[O-])c1	?	10%	14µM*	-2%	7%	-3%
O=C(Nc1ccc(-c2csc(Nc3ccc(Cl)cc3)n2)cc1)c1cc([N+](=O)[O-])cc(C(F)(F)F)c1	7.1µM*[quencher]	?	?	5%	0%	0%
COc1cccc(-c2cc(C(F)(F)F)nc(-n3cccn3)n2)c1	-18%	-7%	?	9%	3%	0%
CN(C)c1ccc(/C=N/NC(=O)CCc2c[nH]c3ccccc23)cc1	?	6%	8.9µM*	4%	3%	-2%
CCCC(=Nc1ccc(N)cc1)C1=C(O)C(C(=O)OC)C(C)(C)CC1=O (centres undefined)	7.1µM*[quencher]	14µM*	7.9µM*	35µM*	14µM*	45µM*[fluorescent]
CC(=O)c1cccc(NC(=O)Nc2sc3nc4n(c(=O)c3c2C)CCC(C)CC4)c1 (centres undefined)	11µM*[quencher]	?	?	3%	.	-26%
COCCOc1ccc(C(F)(F)F)cc1N	-10%	5%	-7%	-5%	15%	-1%
CCc1nc2ccc(C(=O)NCCc3ccc(OC)c(OC)c3)cc2nc1CC	-16%	-7%	?	-4%	.	-1%
Cc1nc(S/C(=C/c2ccc(-c3ccc(Cl)cc3)o2)C(=O)O)n[nH]1	?	6%	2µM*	-4%	9%	-8%
CCn1c(C)nc2cc(C(=O)N=Nc3c(O)[nH]c4c(C)cc(C)cc34)ccc21	-26%	-12%	7.1µM*	-6%	4%	2%
O=C(O)c1cc(N=Nc2ccc(-c3ccc(N=Nc4ccc(O)c(C(=O)O)c4)cc3)cc2)ccc1O	.	.	.	?	.	28µM*[quencher]
SMILES	Tau fluor counter	Tau fibril FP	Tau fibril ThT	TRb SRC2 PPI	GoLoco inh red	TR SRC2 fluor cs
O=C(CCCn1c(=O)oc2ccccc21)N1CCN(c2ccc(F)cc2)CC1	-15%	10%	?	1%	-12%	-2%
O=C(O)CN1C(=O)/C(=C/c2ccc(N3CCCCC3)o2)SC1=S	-3%	?	16µM*	0%	-197%	16%
CC(=O)Nc1ccc(S(=O)(=O)Nc2nnc(CC(C)(C)C)s2)cc1	-33%	18%	4µM*	-2%	9%	-6%
COc1ccc(NC(=O)c2c(NCc3ccc(C)o3)sc3c2CCC(C)C3)cc1 (centres undefined)	?	?	25µM*	-8%	.	-1%
Cc1cccc(C)c1OCC(=O)N=Nc1c(O)[nH]c2ccc(Br)cc12	?	-12%	?	5%	-3%	-3%
Cc1cc(C)nc(/N=C(\N)Nc2ccc3c(c2)OCCO3)n1	4%	2%	3%	4%	-3%	-3%
O=C1OC(NC(=O)c2ccccc2)C(n2cc(CO)nn2)=C1Cl (centres undefined)	-23%	?	7.1µM*	-16%	-17%	0%
Cc1cccc(NC(=O)Cn2c(=O)c3cccn3c3ccccc32)c1C	?	18µM*	-10%	2%	.	5%
O=C(c1cnc(-c2ccccc2)s1)c1ccc(Cl)cc1Cl	-11%	-6%	-12%	4%	0%	-2%
CCOC(=O)c1ccc2oc(=O)n(Cc3ccccc3)c2c1	2%	3%	5%	-4%	.	0%
COc1cc(/C=C/c2ccc3c(Br)cc(Br)c(O)c3n2)ccc1O	5µM*[quencher]	1%	3.5µM*	2%	38%	0%
CCC(C)Nc1nc(-c2ccc3c(c2)NC(=O)CO3)cs1 (centres undefined)	?	-4%	?	8%	-2%	0%
COC(=O)c1sccc1S(=O)(=O)N1CCN(c2ccc(C)cc2C)CC1	?	-2%	-15%	4%	.	2%
O=C(O)c1ccccc1N/N=C/C1=C(N2CCOCC2)C(=C\c2ccccc2)/CC1	?	-8%	10µM*	-3%	14%	-5%
C/C(Cc1ccccc1)=N/NC(=O)CNC(=O)C(c1ccccc1)c1ccccc1	-7%	-11%	-2%	-5%	-1%	-2%
Cc1ccc(CN2CCN(CC(=O)O)C2=O)cc1	0%	-1%	1%	0%	3%	-1%
CC(C)c1ccc2[nH]c(O)c(N=NC(=O)c3cccc(S(=O)(=O)Nc4cccc(Cl)c4)c3)c2c1	-24%	-5%	-10%	3%	0%	-3%
Cc1ccc(C(=O)c2cn(Cc3ccc(F)cc3)c3nc(C)ccc3c2=O)cc1	14%	-6%	-2%	-21%[53 µM]	.	0.011µM*[quencher]
O=C(Nc1nc(-c2ccco2)c(-c2ccco2)s1)C1CC(=O)N(c2ccc3c(c2)OCCO3)C1 (centres undefined)	?	?	14µM*	27%	17%	25µM*[quencher]
O=C(/C=C/c1ccco1)NC(=S)Nc1ccc(N2CCCC2)cc1	?	-13%	3.5µM*	-3%	-9%	-3%

Compound activity from PubChem.
